Assay results published in PubChem BioAssay (NCATS).
Inconclusive results are not listed. Entries that show only a call come without a potency. The source made the active and inactive calls. Calls come from the whole dose curve; as a rule, active = well fitted cell-killing curve with a large enough effect; inconclusive = small, poorly fitted or top-dose-only effect; inactive = flat fitted curve, though single readings scatter.

Assay: qHTS of pediatric cancer cell lines to identify multiple opportunities for drug repurposing: Primary screen for Rh18 cells (AID 1347102); note: nearly all actives have a fitted effect of over 65% in size
Details: Rh18 rhabdomyosarcoma viability, CellTiter-Glo luminescence, 48 h; series mostly up to 46 µM
Excerpt: Drug repurposing or repositioning has been offered as a strategy for drug development in oncology programs. This approach has special potential for childhood cancers and other rare or orphan diseases, where the expected return on new drug development has been a disincentive to pharmaceuticals.
In this project we exploit the poly-pharmacology of drugs to discover new indications via phenotypic screening of a panel of 19 well-characterized cell lines derived from solid tumors seen in children and adolescents. The goal is to identify approved drugs with previously unrecognized anticancer properties that has the potential to reveal new mechanisms and biological processes involved in carcinogenesis or drug resistance. We employed a titration-based paradigm (quantitative high-throughput screening or qHTS), where all compounds were tested at multiple concentrations for their effect on cell viability. Concentration-response curves (CRCs) were derived directly from the primary screen, and both potency and efficacy values were used to identify compounds with robust bioactivity profiles. We screened the NIH Chemical Genomics Center (NCGC) Pharmaceutical Collection (NPC) and Mechanism Interrogation Plate (MIPE) small molecule collections of approved and investigational compounds against these cell lines; and measured metabolically active cells after 48 hours of compound treatment as a proxy for cell viability.
Assay Submitter: Nathalia J. Martinez, National Center for Advancing Translational Sciences, National Institutes of Health, Rockville, MD, USA; email: natalia.martinez@nih.gov
[1] Shen, M et al. Quantitative high-throughput phenotypic screening of pediatric cancer cell lines identifies multiple opportunities for drug repurposing. Oncotarget 2017 Dec 19;9(4):4758-4772. PMID 29435139.
The cells were obtained from University of North Carolina (UNC), Pediatric Preclinical Testing Program (PPT), and Coriell Institute (CI).
qHTS cell viability assay:
Cells were assayed in growth media at a density of 500-1,000 cells/well. Five microliters of cells were dispensed into 1,536-well, white, solid-bottom, TC-treated plates (Greiner Bio One) using a multidrop dispenser and incubated at 37 degrees C, 5% CO2, under a humidified atmosphere for 5 hours. Twenty-three nanoliters of compounds and controls (neutral control DMSO or positive control bortezomib at final concentration of 2.3 µM) were subsequently transferred by Kalypsys pintool. For primary screens, the MIPE collection was tested at 11-point dilutions (final concentrations range from 0.78 nM to 46 µM) and the NPC collection at 8-point dilutions (final concentrations range from 0.59 nM to 46 µM). Compounds tested in follow-up screens were assayed at 11-point dilutions. Cells were incubated for 48 hours, followed by addition of 3 µL of CellTiter-Glo (Promega). After a 15 min incubation at room temperature, samples were analyzed for luminescence intensity using a ViewLux High-throughput CCD imager equipped with clear filters.
Potency is the fitted concentration of half-maximal effect.

Q: With `Nc1ccc(O)cc1` as the molecule, how does the Potency read?
A: The Potency was “inactive”.

Q: With `CN1CCC(=C2c3ccccc3CCc3cccnc32)CC1` as the molecule, how does the Potency read?
A: Its Potency is “inactive”.

Q: Which Potency does the source give for `CC(C)(C)C1CCC(CC2=C(O)c3ccccc3C(=O)C2=O)CC1` (stereo not given) here?
A: The Potency was “inactive”.

Q: Which Potency does the source give for `CN1CCC(Nc2ncc3ncnc(Nc4ccc(F)c(Cl)c4)c3n2)CC1` here?
A: Its Potency is 26.6 µM (active).

Q: Which Potency does the source give for `CC(=O)[C@@]1(O)CC[C@H]2[C@@H]3C[C@H](C)C4=CC(=O)CC[C@]4(C)[C@H]3CC[C@@]21C` here?
A: Its Potency is “inactive”.

Q: With `CO[C@]1(NC(=O)CSC(F)F)C(=O)N2C(C(=O)O)=C(CSc3nnnn3CCO)CO[C@H]21` as the molecule, how does the Potency read?
A: Its Potency is “inactive”.

Q: With `Cc1ccc(/C=N/n2c(-c3ccccc3)csc2=S)cc1` as the molecule, how does the Potency read?
A: The Potency was “inactive”.

Q: For `COC(=O)C1=C(C)NC(C)=C(C(=O)OCCc2ccc(N3CCN(C(c4ccccc4)c4ccccc4)CC3)cc2)C1c1cccc([N+](=O)[O-])c1` (stereo not given), which Potency is on record?
A: Its Potency is “inactive”.

Q: Which Potency does the source give for `CC(=O)OCC(=O)[C@@]1(O)[C@H](OC(C)=O)C[C@H]2[C@@H]3CCC4=CC(=O)C=C[C@]4(C)[C@@]3(F)[C@@H](O)C[C@@]21C` here?
A: Its Potency is “inactive”.

Q: For `CC(C)OC(=O)c1cc2c(OCC(O)CNC(C)(C)C)cccc2[nH]1` (stereo not given), which Potency is on record?
A: Its Potency is “inactive”.

Q: For `CN1C(CSCC(F)(F)F)Nc2cc(Cl)c(S(N)(=O)=O)cc2S1(=O)=O` (stereo not given), which Potency is on record?
A: Its Potency is “inactive”.

Q: With `OC1(c2ccccc2)CCNCC1` as the molecule, how does the Potency read?
A: Its Potency is “inactive”.

Q: With `Cn1c(=O)c2c(ncn2CC(=O)O)n(C)c1=O` as the molecule, how does the Potency read?
A: Its Potency is “inactive”.

Q: With `CO[C@@]1(NC(=O)CSC[C@@H](N)C(=O)O)C(=O)N2C(C(=O)O)=C(CSc3nnnn3C)CS[C@@H]21` as the molecule, how does the Potency read?
A: The Potency was “inactive”.

Q: For `CCOc1ccccc1OCC1CNCCO1` (stereo not given), which Potency is on record?
A: Its Potency is “inactive”.

Q: Which Potency does the source give for `Cc1cccc(N(C)C(=S)Oc2ccc3c(c2)CCC3)c1` here?
A: The Potency was “inactive”.

Q: With `C/C(=N\O)[C@@H](C)NCC(C)(C)CN[C@H](C)/C(C)=N/O` as the molecule, how does the Potency read?
A: The Potency was “inactive”.

Q: With `CCC(=O)O[C@]1(C(=O)COC)[C@@H](C)C[C@H]2[C@@H]3CCC4=CC(=O)C=C[C@]4(C)C3(F)[C@@H](O)C[C@@]21C` (stereo not given in full) as the molecule, how does the Potency read?
A: Its Potency is “inactive”.

Q: Which Potency does the source give for `O=C(Oc1ccccc1)c1cccc(C(=O)Oc2ccccc2)c1` here?
A: Its Potency is “inactive”.

Q: For `OCCOCCN1CCN(C(c2ccccc2)c2ccc(Cl)cc2)CC1` (stereo not given), which Potency is on record?
A: The Potency was “inactive”.

Q: With `COc1cc(OC)nc(O[C@H](C(=O)O)C(OC)(c2ccccc2)c2ccccc2)n1` as the molecule, how does the Potency read?
A: Its Potency is “inactive”.

Q: Which Potency does the source give for `CCOC(=O)C(=O)CCc1ccccc1` here?
A: The Potency was “inactive”.

Q: For `COc1cc(C=O)ccc1O`, which Potency is on record?
A: Its Potency is “inactive”.

Q: With `O=C(O)Cn1cnnn1` as the molecule, how does the Potency read?
A: Its Potency is “inactive”.

Q: Which Potency does the source give for `Cc1nc2n(c(=O)c1CCN1CCC(C(=O)c3ccc(F)cc3)CC1)CCS2` here?
A: Its Potency is “inactive”.

Q: Which Potency does the source give for `CC(C)NC(=O)c1ccc(C=O)cc1` here?
A: The Potency was “inactive”.

Q: With `Nc1nnnn1-c1ccccc1` as the molecule, how does the Potency read?
A: Its Potency is “inactive”.

Q: For `Cc1onc(-c2c(Cl)cccc2Cl)c1C(=O)Cl`, which Potency is on record?
A: Its Potency is “inactive”.

Q: With `O=C(O)/C=C(\CC(=O)O)C(=O)O` as the molecule, how does the Potency read?
A: The Potency was “inactive”.

Q: With `CCCC(CCC)(C(=O)OCC)C(=O)OCC` as the molecule, how does the Potency read?
A: The Potency was “inactive”.

Q: Which Potency does the source give for `Oc1ccccc1` here?
A: The Potency was “inactive”.

Q: Which Potency does the source give for `Cc1ccc(C(=O)Oc2ccc(C(O)CNC(C)(C)C)cc2OC(=O)c2ccc(C)cc2)cc1` (stereo not given) here?
A: The Potency was “inactive”.

Q: Which Potency does the source give for `O=C1Nc2ccccc2C1(c1ccc(O)cc1)c1ccc(O)cc1` here?
A: Its Potency is “inactive”.

Q: For `COc1cc(S(N)(=O)=O)cc(C(=O)O)c1OC`, which Potency is on record?
A: The Potency was “inactive”.

Q: Which Potency does the source give for `O=C1Nc2cc(Cl)ccc2Oc2ccccc21` here?
A: The Potency was “inactive”.

Q: Which Potency does the source give for `CCOc1c(N2CCOCC2)cnn(C)c1=O` here?
A: The Potency was “inactive”.

Q: With `Cc1c(F)cc2c(=O)c(C(=O)O)cn3c2c1CCC3C` (stereo not given) as the molecule, how does the Potency read?
A: Its Potency is “inactive”.

Q: Which Potency does the source give for `Cc1ccc(O)cc1` here?
A: The Potency was “inactive”.

Q: For `CC[N+]1(CC)CCC(=C(c2ccccc2)c2ccccc2)C1C` (stereo not given), which Potency is on record?
A: Its Potency is “inactive”.

Q: With `Fc1ccc(C(c2ccc(F)cc2)N2CCNCC2)cc1` as the molecule, how does the Potency read?
A: Its Potency is “inactive”.
